From PubChem
PKM2 inh: inhibitors of human pyruvate kinase M2. P14618. purified PKM2, ATP generation, Kinase-Glo luminescence. Potency, µM (titrated, usually from 57.5 µM), without a hit: top-dose activity change, negative = inhibition, hits mostly inhibitors. 260,000 tested, 0.058% active. AID 1634; further: potency means the concentration at half of the fitted maximal effect; nearly all actives have a fitted effect of over 60% in size
Target sequence (P14618 whole entry, looked up): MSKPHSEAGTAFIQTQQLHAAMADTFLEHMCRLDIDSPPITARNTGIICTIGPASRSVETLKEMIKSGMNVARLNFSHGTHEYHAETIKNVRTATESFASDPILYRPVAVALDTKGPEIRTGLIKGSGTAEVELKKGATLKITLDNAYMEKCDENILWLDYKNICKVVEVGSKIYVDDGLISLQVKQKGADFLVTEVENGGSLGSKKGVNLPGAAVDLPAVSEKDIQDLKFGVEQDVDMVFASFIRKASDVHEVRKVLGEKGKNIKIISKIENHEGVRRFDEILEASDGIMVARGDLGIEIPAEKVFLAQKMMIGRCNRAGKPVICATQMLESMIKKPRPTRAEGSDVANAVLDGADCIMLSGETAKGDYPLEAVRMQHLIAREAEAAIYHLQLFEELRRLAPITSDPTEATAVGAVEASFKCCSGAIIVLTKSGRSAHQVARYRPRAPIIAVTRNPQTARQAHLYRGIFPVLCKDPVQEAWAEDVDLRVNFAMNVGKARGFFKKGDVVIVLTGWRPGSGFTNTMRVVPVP
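Enzyme run at intermediate activity with final 0.1 mM ADP, 0.5 mM PEP (50 mM imidazole pH7.2, 50 mM KCl, 7 mM MgCl2), incubated 1 h at r.t. ATP formed read by Kinase-Glo luminescence, normalized to no-enzyme (full inhibition) and uninhibited wells.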
PKM2 inh CRC: PKM2 (human) inhibition, concentration-response confirmation | shares compounds with PKM2 inh | purified hPK-M2, Kinase-Glo ATP luminescence, 1 h | Potency, µM (highest dose often 57.5 µM), for inactives: at the top dose activity change, negative = inhibition, usual class: inhibitors | 55 tested, 50% active
FLuc counter: counter-screen for pyruvate kinase M2 inhibitors: firefly luciferase inhibition; Potency, µM (doses to about 57.5 µM), without a hit: at the highest dose activity, negative = inhibition, usual class: inhibitors; 55 tested, 30% active; AID 2265; Kinase-Glo firefly luciferase, luminescence, 8 min; shares compounds with PKM2 inh
PKM2 inh LDH: confirmation of human pyruvate kinase M2 inhibitors, coupled readout. shares compounds with PKM2 inh. purified hPK-M2, LDH-coupled NADH fluorescence kinetic. Potency, µM (doses to about 57.5 µM), for the others: at the highest dose activity change, negative = inhibition, hits mostly inhibitors. 55 tested, under 10 active. AID 2267
* = called active by the depositor; ? = inconclusive; . = no result given; [ ] = remark or other dose. This is one part of a sample in which hits are shown more often than they occur. The call rests on the fitted dose curve; in most records, active means well fitted curve in the direction sought with a large enough effect; inconclusive means small, poorly fitted or top-dose-only effect, or another doubt; inactive means no such curve, though single readings can be large; an effect the other way counts as inactive or inconclusive.

SMILES	PKM2 inh	others
Cc1ccc2nc(-c3ccc(C)o3)c(Nc3ccc4c(c3)OCO4)n2c1	.	PKM2 inh CRC=12%;FLuc counter=2%;PKM2 inh LDH=-6%
C=CCN1CCc2c(cc(O)c(O)c2Cl)C(c2cccc(C)c2)C1 (stereo not given)	33%
COc1cccc(Cn2nc(C(=O)O)c3ccccc3c2=O)c1	38%
CCOC(=O)Cc1csc(NS(=O)(=O)c2ccc(OC)cc2)n1	49%
COc1ccc(-c2cn3ccccc3n2)cc1OC	8.9µM*	PKM2 inh CRC=?;FLuc counter=?;PKM2 inh LDH=?
Cc1ccc(-c2nc3ccc(Cl)cn3c2Nc2ccccc2)o1	.	PKM2 inh CRC=14%;FLuc counter=2%;PKM2 inh LDH=-21%
CS(=O)(=O)c1sc(C#N)c2c1C(=O)CC(c1ccccc1)C2 (stereo not given)	35%
Cc1ccc(S(=O)(=O)/N=c2\ccc(Cl)cn2C(F)F)cc1	66%
CCc1nn(C(C)C(=O)NC(C)CCc2ccco2)c(=O)c2cc3occc3n12 (stereo not given)	46%
Cc1cccc(NS(=O)(=O)c2ccc3c(c2)oc(=O)n3C)c1C	52%
Cc1ccc(C(=O)/C=C/C(=O)c2ccc(C)cc2)cc1	54%
CC(=O)C1=C(c2cccc([N+](=O)[O-])c2)N(C(C)=O)n2c(C)nnc2S1	31%
COc1ccc(NC(=O)c2ccc(NC(=O)CSc3nccc(=O)[nH]3)cc2)cc1	32%
O=c1c(Cc2ccc(F)cc2)c(O)ccn1Cc1ccc(Cl)cc1Cl	39%
O=C1CCC(=O)N1c1cccc(-c2nc3ccccc3o2)c1	27%
O=C(Nc1ccc2c(c1)C(=O)NC2=O)c1cc(Cl)ccc1Cl	-1%
COc1cccc(NC(=O)CSc2ccccn2)c1	49%
Cc1ccc(-c2cc(C(=O)Nc3ccccn3)c3ccccc3n2)o1	33%
Cc1cccc(N2CCN(C(=O)c3cc4c(=O)n(C)c5ccccc5c4n3C)CC2C)c1 (stereo not given)	37%
Cc1ccc(NC(=O)C2C3CCCC2C3c2ccccc2)cc1 (stereo not given)	31%
N/C(=N\OC(=O)c1ccccc1)c1ccccn1	4µM*	PKM2 inh CRC=9.2µM*;FLuc counter=4.1µM*;PKM2 inh LDH=-9%
Cc1ccc2nc(-c3ccc(C)o3)c(Nc3ccccc3)n2c1	.	PKM2 inh CRC=7%;FLuc counter=1%;PKM2 inh LDH=?
COc1ccc(-c2[nH]ncc2CNCCn2cccn2)c(F)c1	54%
Cc1cc(C)cc(C(=O)NCC(=O)OCC(=O)N2CCN(S(=O)(=O)c3ccc4ccccc4c3)CC2)c1	62%
O=C(NCCc1ccccc1)c1c(O)c2ccccc2[nH]c1=O	36%
SMILES	PKM2 inh	others
COc1ccc(-c2nc3cccc(C)n3c2Nc2ccc(C)cc2)cc1	.	PKM2 inh CRC=6%;FLuc counter=-3%;PKM2 inh LDH=?
COC(=O)[C@@]1(Cc2ccc(F)cc2)[C@H]2c3cc(C(=O)N4CCCC4)n(Cc4ccc(C)o4)c3C[C@H]2CN1C(=O)c1ccccc1	62%
Cc1ccc(-c2nc3ccccn3c2Nc2ccccc2C)o1	.	PKM2 inh CRC=10%;FLuc counter=2%;PKM2 inh LDH=4.6µM*
Cc1ccc2nc(SC(C)C(=O)NCc3ccc4c(c3)OCO4)[nH]c2c1 (stereo not given)	44%
COC(=O)Cn1c(=O)c2c(nc3n2CC(C)CN3c2ccc(C)c(C)c2)n(C)c1=O (stereo not given)	132%
COC(=O)Nc1c(-c2ccccc2)nc2ccccn12	36%
CS(=O)(=O)Nc1ccc(C2=NN(C(=O)c3ccco3)C(c3ccccc3F)C2)cc1 (stereo not given)	118%
COC(=O)CSc1nnc(-c2ccc(NS(=O)(=O)c3ccccc3)cc2)o1	116%
O=c1c2cc(Cl)ccc2[nH]c(=S)n1Cc1cccs1	28%
CC(=O)C(C(C)=O)c1c(Cl)c(O)c(O)c2c(C(=O)c3ccccc3)coc12	27%
Cc1ccc(Nc2c(-c3ccc(C)o3)nc3ccccn23)cc1	.	PKM2 inh CRC=10%;FLuc counter=0%;PKM2 inh LDH=4.6µM*
Cc1ccc(-c2nc3cnccn3c2Nc2ccc3c(c2)OCO3)o1	66%
Cc1c(F)cccc1NS(=O)(=O)c1ccc2c(c1)c(=O)n(C)c(=O)n2C	88%
O=C(Nc1ccc(F)cc1F)N1CCN(c2ncccn2)CC1	-1%
Cc1noc(C)c1S(=O)(=O)N1CCC(C(=O)Nc2ccccn2)CC1	39%
CC1(C)CC(=O)C2=C(C1)O[C@@]1(c3ccsc3)Cc3cc(C#N)ccc3C2O1	40%[11.5 µM]
CCc1ccc(NC(=O)c2[nH]c(C)c(C(C)=O)c2C)cc1	39%
O=[N+]([O-])c1cccnc1NCc1cccs1	37%
O=C(c1ccc(Cn2cc(Cl)c([N+](=O)[O-])n2)cc1)N1CCN(Cc2ccccc2)CC1	38%
COc1ccc(OCC(=O)N2CCN(S(=O)(=O)c3ccccc3[N+](=O)[O-])CC2)cc1	140%
Cc1ccc(-c2cc(-c3ccc(C)o3)nc(N)c2C#N)cc1	58%
Cc1ccn2c(NCc3ccco3)c(-c3ccccc3)nc2c1	.	PKM2 inh CRC=-10%;FLuc counter=1%;PKM2 inh LDH=?
COc1ccc(S(=O)(=O)N2CCN=C2SCc2cccnc2)cc1	56%
Cc1ccc2nc(-c3ccc(C)o3)c(Nc3ccc(F)cc3)n2c1	.	PKM2 inh CRC=7%;FLuc counter=0%;PKM2 inh LDH=?
Cc1ccc(/C=N/N2CCN(Cc3ccc(Cl)cc3)CC2)o1	34%
SMILES	PKM2 inh	others
COc1ccc2ccccc2c1C(=O)/C=C\c1ccoc1	40%
Cc1ccc(-c2cc(C(=O)Nc3ccccc3C)c3ccccc3n2)o1	43%
CN(C)S(=O)(=O)c1cccc(NC(=O)CSc2cccc3cccnc23)c1	44%
O=C(CC(c1ccc(F)cc1)c1ccco1)Nc1nccs1 (stereo not given)	45%
CCN(CC)S(=O)(=O)c1ccc2c(c1)nc(SCc1nc3ccsc3c(=O)[nH]1)n2CC	66%
Cn1ncc([N+](=O)[O-])c1C(=O)Nc1ccc(-c2ccccc2)cc1	31%
O=c1c2ccccc2sn1-c1cc(S(=O)(=O)N2CCOCC2)ccc1N1CCCC1	3.5µM*	PKM2 inh CRC=6.5µM*;FLuc counter=1%;PKM2 inh LDH=?
CCCCc1ccc(/C=C2\C(=O)c3ccccc3C(O)=C2C(=O)OCC)cc1	45%
Cc1cc(-c2nn(-c3ccccc3F)cc2CNCCc2cnc[nH]2)c(C)s1	50%
COc1cc(C(=O)NCCCNc2ccc([N+](=O)[O-])cc2)cc(OC)c1OC	44%
CCc1ccc(OCCCC(=O)Nc2ccc(S(N)(=O)=O)cc2)cc1	94%
O=C(CCc1nnc(CCc2ccccc2)o1)N1CCCC1c1nccs1 (stereo not given)	97%
O=[N+]([O-])c1cc2c(c(CSc3nnnn3-c3ccc(O)cc3)c1)OCOC2	37%
Cc1ccn2c(NC3CCCCC3)c(-c3ccc(C)o3)nc2c1	.	PKM2 inh CRC=16%;FLuc counter=5%;PKM2 inh LDH=-9%
CCn1c(SCC(=O)Nc2cccc(C)c2)nc2nc3c(cc2c1=O)COC(C)(C)C3	67%
CCOC(=O)c1c(-c2ccccc2)csc1NC(=O)CSc1nnc(C)s1	60%
Cc1ccc2nc(-c3ccc(C)o3)c(Nc3ccc(Cl)cc3)n2c1	.	PKM2 inh CRC=21%;FLuc counter=-1%;PKM2 inh LDH=?
CCOc1ccc(N2C(=O)CC(Sc3ccccc3C(=O)O)C2=O)c([N+](=O)[O-])c1 (stereo not given)	60%
O=C(CCc1ccccc1)N1CCN(S(=O)(=O)c2cccs2)CC1	83%
Cc1ccc(Nc2c(-c3ccc(C)s3)nc3cccc(C)n23)cc1	.	PKM2 inh CRC=?;FLuc counter=0%;PKM2 inh LDH=16%
Cc1ccc(-c2nc3cccc(C)n3c2Nc2ccc(F)cc2)o1	.	PKM2 inh CRC=10%;FLuc counter=0%;PKM2 inh LDH=9.2µM*
COc1ccc(CNC(=O)C2=CCN(S(=O)(=O)c3ccc(C)cc3)CC2)cc1	95%
CC1(C)NC(=O)N(CC(=O)Nc2cc(S(=O)(=O)N3CCOCC3)ccc2N2CCOCC2)C1=O	37%
